From PubChem BioAssay AID652104 (National Center for Advancing Translational Sciences (NCATS), 2013)
Hit rate of the full screen: of about 410,000 compounds, about 7,200 (1.8%) were called active. About 7% were inconclusive and are not listed. Many of the other results were omitted from the sample, so actives are more common in it than they were. Unmarked numbers belong to inactive results. Calls come from the whole dose curve; as a rule, active = well fitted activation curve with a large enough effect; inconclusive = small, poorly fitted or top-dose-only effect, or another doubt; inactive = no such curve, though single readings can be large or run the other way.

Experiment: qHTS of TDP-43 Inhibitors; note: nearly all actives have a fitted effect of over 50% in size; for growth rescue (activation): % of control where 0% means no effect
Details: TDP-43 expressing yeast growth rescue, BacTiter-Glo, 24 h; series mostly up to 46.1 µM; growth rescue (activation): at the top concentration
Excerpt: The goal of this project is to identify new chemical probes capable of reversing the toxicity associated with TDP-43 which is associated with frontotemporal lobar degeneration and amyotrophic lateral sclerosis. These compounds will provide a complementary approach to deciphering the tangled mechanisms of toxicity and protection that we have uncovered through genome-wide genetic screens and are beginning to uncover in a large-scale proteomics analysis with mass spectroscopy.
To this end, a miniaturized assay was developed to be screened against the Molecular Libraries Small Molecule Repository (MLSMR) to discover TDP-43 inhibitors. Please note that in the set-up this yeast-based assay compounds that inhibit as TDP-43, have a read-out as activators.
NIH Chemical Genomics Center [NCGC]
NIH Molecular Libraries Probe Centers Network [MLPCN]
Assay Submitter (PI): Susan Lindquist, Whitehead Institute/MIT
Dispense 2.5 microL yeast galactose medium per 1536-well plate, pin compound, dispense 2.5 microL TDP-43 expressing yeast in galactose medium at OD600=0.02 (pregrown in raffinose medium to mid-log phase) per well, incubate for 24 hr at 30 deg C, and cell growth will be measured using 5 microL of Bactiter/Glo reagent to entire plate and read using Luminescence Protocol in ViewLux.
Potency is the fitted concentration of half-maximal effect.

| SMILES | growth rescue (activation) | Potency |
| --- | --- | --- |
| Nc1ccc(Cc2ccc(N)c(Cl)c2)cc1Cl |  | 12.6 µM (active) |
| C[N+]1(C)CCOC(O)(c2ccc(-c3ccc(C4(O)C[N+](C)(C)CCO4)cc3)cc2)C1 (stereo not given) |  | 5.01 µM (active) |
| Cc1ccc(-c2nc3ccccc3c(=O)n2-c2ccc(Br)cn2)cc1 | 3.11% |  |
| COc1cccc(C(c2nnnn2-c2ccc3c(c2)OCCO3)N2CCC3(CC2)C(=O)NCN3c2ccccc2)c1OC (stereo not given) | 27.4% |  |
| Cc1ccc(NC(=O)N(Cc2ccc3c(c2)OCO3)C2CCN(Cc3ccccc3)CC2)cc1F | 0.85% |  |
| Cc1ccnc(-n2c(C)cc(/C=C3\C(=O)NC(=S)N(C)C3=O)c2C)c1 |  | 35.5 µM (active) |
| C[C@]12CCC3C(CC[C@H]4[C@H](O)[C@H](O)CC[C@]34C)C1CCC2=O (stereo not given in full) | 9.92% |  |
| CCOC(=O)c1c(-c2ccccc2)oc2ccc(OC(=O)N(C)C)cc12 | 7.35% |  |
| c1ccc(-c2nnc(SCc3nc4ccccc4[nH]3)o2)cc1 |  | 12.6 µM (active) |
| O=C(NC1CCCCC1)N1Cc2cc(N3CCCCC3)ccc2-n2nncc2C1 | 8.16% |  |
| O=C(Nc1ccc(Cl)cc1C(=O)c1ccccc1)c1cc(Cl)cc(Cl)c1 | -4.61% |  |
| Cc1cc(C=C2C(=O)NC(=O)NC2=O)c(C)n1-c1ccncc1 | 0% |  |
| Cc1cccc(Cn2cccc(C(=O)Nc3ccc4c(c3)OCCO4)c2=O)c1 | 17% |  |
| COc1ccc(-c2nn(CCC#N)cc2C(=O)Nc2ccc(C(C)=O)cc2)cc1 | 0% |  |
| c1ccc(CC2CCCCN2)cc1 (stereo not given) | 1.64% |  |
| C[C@@H]1C[C@@H]2O[C@H]2/C=C\C=C\C(=O)Cc2c(Cl)c(O)cc(O)c2C(=O)O1 |  | 11.2 µM (active) |
| O=C1/C(=C\c2ccc3c(c2)OCO3)N2CCC1CC2 | -14.1% |  |
| COc1ccc(-n2nnnc2C(c2cccc3ccccc23)N2CCC(n3c(=O)[nH]c4ccccc43)CC2)cc1 (stereo not given) | 19.2% |  |
| COC(=O)C1=C(c2ccc(F)cc2OCc2ccccc2)C[C@@H]2CC[C@H]1N2C(=O)NCc1ccc2[nH]ccc2c1 | 4.65% |  |
| CC(C)Oc1ccc(NC(=O)c2cc3ccccc3o2)cc1 | -11.1% |  |
| Cc1cc(=O)oc2c(C)c(OCC(=O)N3CCN(Cc4ccc5c(c4)OCO5)CC3)ccc12 | -20.2% |  |
| c1cc2c(cc1[C@H]1OC[C@H]3[C@@H]1CO[C@@H]3c1ccc3c(c1)OCO3)OCO2 |  | 11.2 µM (active) |
| Cn1c(C(=O)N2CCC(C(=O)N3CCC4(CC3)OCCO4)CC2)cc2sccc21 | -14.1% |  |
| CCOC(=O)[C@]12Cc3cc(OC)ccc3[C@H]1N(C(C)C)C(=O)c1ccccc12 | -64.3% |  |
| CNCC[C@H](Oc1ccc(C(F)(F)F)cc1)c1ccccc1 | 13.1% |  |
| Cc1ccc([C@H]2C[C@H](O)[C@@H](n3cc(COC(=O)c4ccccc4)nn3)CN2CC2CCCCC2)cc1 | 0% |  |
| Cc1nn(-c2ccccc2)c(C)c1NC(=O)COC(=O)Cc1ccccc1 | 5.52% |  |
| Cc1ccc(-n2c(C)cc(/C=C3\C(=O)NC(=O)N(C)C3=O)c2C)cc1C | 15.2% |  |

| SMILES | growth rescue (activation) | Potency |
| --- | --- | --- |
| O=C(C1CCN(S(=O)(=O)c2ccc(Br)s2)CC1)N1CCN(c2ccccc2)CC1 | 0% |  |
| Cc1ccc([C@H]2C[C@H](O)[C@@H](n3cc(COC(=O)c4ccccc4)nn3)CN2C(=O)C2CCCCC2)cc1 | 11.7% |  |
| CC(C)N(CC#CCC1(O)c2ccccc2-c2ccccc21)C(C)C | -17.2% |  |
| c1cc2c(cc1CCNC1CCCCCC1)OCO2 | 3.13% |  |
| N#Cc1ccc(Cn2cc(C(=O)c3ccco3)c3ccccc32)cc1 |  | 17.8 µM (active) |
| c1cc2c(c(NC3=NCCCS3)c1)CCCC2 | 5.1% |  |
| O=c1c2ccccc2nc(-c2ccc(Cl)cc2Cl)n1-c1ccncc1 | 3.25% |  |
| CCOC(=O)c1cccc(C2=C(CNC(=O)c3ccncc3)[C@H]3CC[C@@H](C2)N3Cc2ccccc2)c1 | 16.2% |  |
| CCOc1ccc(S(=O)(=O)NCc2ccc3c(c2)OCO3)cc1C |  | 12.6 µM (active) |
| CN(C(=O)c1cccc(NC(=O)Cc2cccc([N+](=O)[O-])c2)c1)C1CCCCC1 | -14.5% |  |
| COC(=O)C1=C(c2ccccc2OCc2ccccc2)C[C@@H]2CC[C@H]1N2C(=O)NCc1ccc(OC)cc1 |  | 35.5 µM (active) |
| COC(=O)C1=C(c2ccc(F)cc2OCc2ccccc2)C[C@@H]2CC[C@H]1N2C(=O)NCc1ccc(OC)c(OC)c1 | 19.4% |  |
| O=C(CCC(=O)N1C[C@H]2C[C@@H](C1)c1cccc(=O)n1C2)NCc1ccccc1C(F)(F)F | 17.2% |  |
| O=c1c2ccccc2nc(CBr)n1-c1ccc(Cl)cc1 | -19.6% |  |
| CC1CNCCN1c1ccc(Cl)cc1 (stereo not given) | -10.5% |  |
| COC(=O)C1=C(c2ccc(F)cc2F)C[C@@H]2CC[C@H]1N2C(=O)NC1CC1 | 13.1% |  |
| COc1ccc(CNCCc2ccc3c(c2)OCO3)c(OC)c1OC | 0.202% |  |
| CCOC(=O)C1CN(C)CCC1=O (stereo not given) | 5.32% |  |
| Cc1nc2ccccc2c(=O)n1-c1ccc(Cl)cc1Cl |  | 15.8 µM (active) |
| O=C(Cc1ccc(Cl)cc1)NCCN1CCN(C(=O)Cc2ccc(Cl)cc2)CC1 | -16.1% |  |
| O=c1[nH]c2ccccc2n1C1CCN(C(c2ccnc3ccccc23)c2nnnn2Cc2ccccc2)CC1 (stereo not given) | 10.3% |  |
| Cc1cc(N2C(=O)C3CCCN3C2c2ccc(Cl)c(Cl)c2)no1 (stereo not given) | 16.4% |  |
| Oc1cc2c(cc1CN1CCN(c3ccccc3)CC1)OCO2 | -5.52% |  |
| NC(=O)Cn1cc(C(=O)c2ccccc2F)c2ccccc21 | 15.2% |  |
| O=c1[nH]c2ccccc2n1C1CCN(C(c2ccccc2)c2nnnn2Cc2ccccc2)CC1 (stereo not given) | 0% |  |
| ClC(Cl)(Cl)c1ccccc1 | 20.2% |  |
| CC12CCC3C(CCC4CC(=O)CCC43C)C1CC(=NO)C2=O (stereo not given) |  | 15.8 µM (active) |
